This passage reports INHIBITION results from ChEMBL document CHEMBL4513216, “Probing the Open Global Health Chemical Diversity Library for Multistage-Active Starting Points for Next-Generation Antimalarials” (ACS Infect Dis, 2020).

The structures appear in SMILES notation. In all, about 69,000 compounds went through this assay and about 8,600 (12%) showed an effect of 50% or more. This excerpt belongs to a sample that is enriched for strong results.

The test deals with Plasmodium berghei. In words: Screen against P. berghei liver stage (PbLuc), transformed with Luciferase, at 10uM. Type of test: functional, HepG2. The note with it: tested at 10 uM.
For `COc1ccc(NC(C)C(=O)NCCc2cccs2)cc1F` (centres undefined), the INHIBITION is reported as 38.5%.

Take `CC(C)(C)C(=O)N1CCC2(COCc3cnc(N4CCOCC4)nc32)C1` (centres undefined): the INHIBITION is recorded as -18.2%. The value for `COc1ccc(CCNC(=O)NC2CCCC2)cc1OC` was -24.9%; that for `O=C(C1=COCCO1)N1CC(Oc2nc3c(C(F)(F)F)cccc3s2)C1` was 81.1%. For `CCOC1CCN(C(=O)NCCN(C)C(=O)OC(C)(C)C)CC1`, the INHIBITION turned out to be 58.2%. `O=C(NCc1ccccc1CN1CCOCC1)Nc1nncs1`: the INHIBITION is listed as -10.4%. Next, `CC(C)n1ccnc1Cn1ccc2ncccc2c1=O`: -9.91%; `Cc1noc(CN(Cc2cccc(C#N)c2)Cc2cccs2)n1`: 1.98%. Next, `O=C(Nc1ccccc1)C1=NOC2(CCCN(C(=O)N3CCCC3)C2)C1` (centres undefined): -8.28%. The value for `CO[C@@H]1CCN(Cc2ccoc2)[C@@H]2CN(Cc3ccco3)C[C@@H]21` was 45.2%; that for `CCn1nnc2c1C(COCC(=O)N(C)C)CN(Cc1ccoc1)C2` (centres undefined) was 53.4%; that for `c1cc(-c2cnc(NC3CC3)nc2[C@@H]2CCCO2)ccn1` was 5.34%.

As for `c1cc(CNCc2ccnc(N3CCOCC3)c2)c2c(c1)OCCO2`, the INHIBITION is 9.48%.

Turning to `N#Cc1ccc(N2CCC3(CCC(=O)N3Cc3cccnc3)CC2)nc1`, the INHIBITION came out at 27.6%. The value for `COc1ccc(Oc2ccc(C(F)(F)F)cn2)cc1CN1CCCC1` was 63.7%; that for `Cn1cc(CN2CCCC(CCc3ccc(F)cc3F)C2)cn1` (centres undefined) was 43%; that for `Cc1ccc(CNCC2CCN(CC(O)c3ccccc3)CC2)o1` (centres undefined) was -23.8%. Consider `Cc1nn(CC(C)C)c(N(C)C)c1CNCCC(=O)NC(C)C`, for which the INHIBITION is 13%.

On to `Cc1cncc(C2CCN(Cc3cccn3C)CC2)n1`, for which the INHIBITION is on record as 41.2%. The value for `O=C(NC1CCCc2nc(N3CCOCC3)ncc21)C1CCCC1` (centres undefined) was -5.71%; that for `COc1ccc2c3c1CN(S(C)(=O)=O)CC3=CC(C)(C)CO2` was 29.8%; that for `N#CC1(C(=O)N2CCOC(c3ccc(F)cc3)C2)CCCC1` (centres undefined) was 54.2%. As to `CN(C)C(=O)c1nnc2ccc(N3CCOCC3)cc2n1`, the INHIBITION is -13.9%. In the case of `CCN(Cc1c(C)nn(CC)c1C)S(=O)(=O)c1cn(C)nc1C`, the INHIBITION was 8.49%. Next, `Cc1cc(C(=O)N2CCc3ncnc(-c4cnn(C)c4)c3CC2)no1`: 0.618%; `O=S(=O)(CC1CCCO1)Nc1cc(Cl)ccc1-n1cccn1` (centres undefined): -15.5%; `CNS(=O)(=O)c1ccc(CN2CCCN(Cc3ccncc3)CC2)cc1`: 55.7%. Take `CC(C)CCn1[nH]c(CNc2ccccc2)nc1=O`: the INHIBITION is recorded as -7.9%.

Take `O=C(Nc1nc2c(s1)CN(S(=O)(=O)C1CC1)CC2)c1ccc(=O)[nH]c1`: the INHIBITION is 31.9%. Consider `CCc1ncc(C(=O)c2ccc(OC)cc2)n1C`, for which the INHIBITION is 54.2%.

Take `CN1CCC(N(Cc2ccco2)S(=O)(=O)c2cc(Br)ccc2Br)CC1`: the INHIBITION turned out to be 69.8%.

With `CC(C)CN1CC(c2nc(-c3ccc(F)cc3)c[nH]2)CC1=O` (centres undefined), the INHIBITION was found to be 27.5%.

`COCc1nc(C(=O)NS(=O)(=O)c2ccc(F)c(F)c2)cs1`: the INHIBITION is 21.1%. For `O=C1CC2(CCN(Cc3ccncc3)C2)CN1c1ccc2c(c1)OCO2` (centres undefined), the INHIBITION is listed as 31.1%. `Cc1nnc(CN(C)CC2CCCCC2)o1`: the INHIBITION came to 27.5%. Next, `CC1(C(=O)N2CCSCC2)CNCCO1` (centres undefined): 34.825%; `CCc1n[nH]c(C2CN(CCc3ccncc3)CCO2)n1` (centres undefined): 23.6%; `c1cnc(N2CCC3(COCCN(CC4CC4)C3)C2)nc1` (centres undefined): 46.1%.

For `CC(C)(C)c1cn(C2CCN(C(=O)c3cncnc3)CC2)nn1`, the INHIBITION is 54.4%. `Cc1nonc1CN(C)Cc1cnn(-c2ccc(Cl)cc2)c1`: the INHIBITION is on record as -8.58%. As to `CN(Cc1ccccc1)c1ncccc1CNC1CCC1`, the INHIBITION was determined as 22.5%. Next, `Cc1n[nH]cc1CNC1CCN(c2ccccc2)CC1`: 49.9%; `CNc1ccnc(NCCC(=O)Nc2ccccc2OC)n1`: 49.7%. Next, `COc1ccccc1OCCC(=O)NC1CCc2nc(C)cn2C1` (centres undefined): 34.6%; `COc1ccccc1OC1(C(=O)O)CCN(c2ccccn2)CC1`: 40.5%. Regarding `O=C(c1ccc(F)cc1Cl)N1CCn2c(nnc2C(F)(F)F)C1`, the INHIBITION was determined as 68.8%. The value for `CCc1nccn1C1CCCN(C(=O)c2cncn2-c2ccccc2)C1` (centres undefined) was 32.45%; that for `COc1cc(COCC2CCN(Cc3ccccn3)CC2)cc(OC)c1` was 6.54%. As for `Cc1nc[nH]c1CN1CCCN(c2nc3ccccc3s2)CC1`, the INHIBITION is on record as 76.6%. As for `CCCn1nc2c(cc1=O)CN(Cc1cc(C)on1)CC2`, the INHIBITION worked out at 40.1%.

Turning to `CCOCC1CN(C(=O)c2cnoc2C)Cc2cn(C)nc21` (centres undefined), the INHIBITION was 51.2%.

As to `c1cc(-c2nnn3c2COC(CNCc2nccs2)C3)ccn1` (centres undefined), the INHIBITION stood at 32.4%. Next, `O=C([C@@H]1C[C@@H]2CCN(C3CCOCC3)C[C@H]2O1)N1CCCC1`: -9.26%; `Cc1n[nH]c(C)c1CCC(=O)N1CCC(O)(CN2CCN(C)CC2)C1` (centres undefined): -15.15%. Turning to `O=C(c1nc(Cc2c[nH]c3ccccc23)no1)N1CCOCC1`, the INHIBITION is listed as 29.9%. Regarding `N#Cc1ccc(OCCn2cccn2)cc1`, the INHIBITION was found to be 15.7%. The value for `COCC(=O)N1CC[C@@H]2O[C@H](COCc3ccncc3)CC[C@@H]21` was 33.5%. The value for `COC(=O)CC(NC(=O)c1cccc(N2CCCC2=O)c1)C(=O)OC` (centres undefined) was 2.55%; that for `O[C@@H]1CC(CNCc2ccc(F)cc2)(COc2cccnc2)C[C@@H]1O` (some centres undefined) was 38.1%; that for `CC(C)CN1C[C@@H]2C[C@H](C(=O)Nc3cccnc3)[C@H](C1)O2` was 2.27%. For `CCc1nc(C2CCCN2C(=O)Cc2cccs2)no1` (centres undefined), the INHIBITION is recorded as 5.9%.

For `Cn1nc(C(=O)NC2(c3ccc(Cl)cc3)CCCC2)ccc1=O`, the INHIBITION is 6.67%. For the compound `c1ccc2c(c1)CC(N1CCCC(NCc3cccc4nonc34)C1)C2` (centres undefined), the INHIBITION is 41.5%. The value for `CN1CCCN(C[C@@H]2CN(c3nc(C(N)=O)cs3)C[C@@H]2CO)CC1` was 20.3%; that for `CC(C)NC(=O)c1sccc1N(C)S(=O)(=O)c1ccc(Cl)cc1` was 0%; that for `Cc1occc1-c1nc(NC2CCCC2)ncc1-c1ccccn1` was 62.9%. The value for `CN1CC(C(=O)NCc2cccnc2-n2cccn2)CC1=O` (centres undefined) was -37.7%. Next, `Cc1cc(C)n(CC(=O)N2Cc3cnc(C(C)(C)C)nc3C2)n1`: 51.3%. Turning to `Cc1nsc(NC(=O)N2CCCCC2CCO)n1` (centres undefined), the INHIBITION was determined as 66.5%. Turning to `Cc1cc(C2CCCN2C(=O)NCc2cccnc2OC(C)C)on1` (centres undefined), the INHIBITION is recorded as 29%. Next, `O=C([C@@H]1COC[C@H]2CN(C3CCCCC3)C[C@H]21)N1CCOCC1`: 7.7%.

Take `COc1cccc(CCC2CCCN(C(C)=O)C2)c1` (centres undefined): the INHIBITION turned out to be -10.9%. With `CN1CCN(C(=O)c2cc3sccc3n2Cc2ccc(Cl)cc2)CC1`, the INHIBITION is on record as 13.9%.

As to `CCc1csc(CNc2cc(C)nc(-c3cccnc3)n2)n1`, the INHIBITION was found to be 56.05%. Next, `COc1cccc(COc2nc(C(C)C)no2)c1`: 17.4%; `CC(C)c1nccn1-c1cccc(C2CCCN2S(=O)(=O)N(C)C)n1` (centres undefined): 21.9%. For the compound `CC(=O)N1CCCN(C(=O)c2cnc(OC(C)C)c(Cl)c2)CC1`, the INHIBITION was determined as 51.1%.

With `CCN(Cc1nc2c(cnn2C)c(=O)[nH]1)c1ccc(F)cc1`, the INHIBITION is 29.7%. For `CCN1CCCC(O)(c2nc(C)c(CCOc3ccccc3F)s2)CC1` (centres undefined), the INHIBITION turned out to be 7.52%.

`Cc1nc(CN2CCCC(c3cc(C(N)=O)[nH]n3)C2)oc1C` (centres undefined): the INHIBITION is on record as -0.113%. The value for `O=C(O)c1sccc1Oc1ccc(NC(=O)C2CC2)cc1` was 22.6%. Next, `CCS(=O)(=O)CCSc1cccc(C#N)c1`: 7.43%; `CNc1ccc(C)cc1C(=O)N1CCCC2(CCNC2)C1` (centres undefined): 33.7%. As for `C[C@@H]1CN(Cc2ccncc2)C[C@@]1(O)C1CC1`, the INHIBITION came out at 3.19%. Turning to `O=C(N[C@H]1CCCC[C@@H]1O)c1ccc2nc(-c3ccccc3)[nH]c2c1`, the INHIBITION is recorded as -85.3%. For the compound `CC(NCc1ccc(OCc2nccn2C)cc1)c1cccnc1` (centres undefined), the INHIBITION is on record as -63.6%.

Take `CN(C)c1cncc(C2CCN(CC3(O)CCCCC3)CC2)n1`: the INHIBITION came to 37.6%. Next, `c1cncc(-c2nc3c(c(NCC4(c5ccncc5)CC4)n2)CCC3)c1`: -5.38%; `COc1ccc(CN2CCc3ncnc(OC(C)C)c3CC2)cc1`: 56.7%. Next, `COc1ccc(COCC(O)CNC(=O)c2cccc(OC)c2)cc1` (centres undefined): 23.5%; `Cc1oc(C)c(C(=O)NCc2cccc(C(N)=O)c2)c1C`: -39.7%.

As to `O=C(NCCc1cc2nc(-c3ccncc3)ccn2n1)C1CCOCC1`, the INHIBITION is 17.14%. For `CC[C@@H](c1ccccc1)n1c(CCN)n[nH]c1=O`, the INHIBITION was determined as 39%. The value for `O=C(NCC(O)c1ccc(F)cc1F)c1ccccc1F` (centres undefined) was -57.9%; that for `NC(=O)c1ccc(C2CCCN2C(=O)Cn2nc3ccccc3n2)s1` (centres undefined) was 19.4%; that for `Cc1noc(C)c1-c1cncc(C2CCCN2Cc2nccs2)n1` (centres undefined) was 15.9%. As to `CCc1cc(C)nc(N2CCN(C(C)c3nc(C)no3)CC2)n1` (centres undefined), the INHIBITION is on record as 53.4%. Next, `O=C1[C@H]2CN(CC3CCOCC3)C[C@H]2CN1Cc1cccc(F)c1`: -53.6%; `Cc1nc(CN2CCCn3cnc(COCC4CC4)c3C2)cs1`: 4.02%. The value for `O=C(CN1CCOC(Cn2cccn2)C1)Nc1ccncc1` (centres undefined) was -18.2%; that for `Cc1ncc(-c2ccnc(SCCN)n2)c(-c2ccco2)n1` was 42.6%. Next, `CCNC(=O)[C@@H]1C[C@@H](N)CN1Cc1ccc(Sc2ccc(C)cc2)o1`: 77.7%. Turning to `COc1cccc(Nc2nc(C3CCCNC3)c3ccccn23)c1` (centres undefined), the INHIBITION amounted to -23.425%. For `CCS(=O)(=O)N1CCC[C@]2(C(=O)N(C)C)CN(c3ccccn3)C[C@@H]2C1`, the INHIBITION came to 4.92%.

`Cc1ccc(CN2CCn3cc(CNC(=O)c4cnn(C)c4)nc3C2)s1`: the INHIBITION is on record as 16.8%. On to `CC(C)c1nc(CN2CCCN(c3nccs3)CC2)no1`, for which the INHIBITION was 25.4%.

Consider `Cn1nnc2c1CCN(C(=O)C1CCC1)C2COCCN1CCCC1` (centres undefined), for which the INHIBITION is on record as 19.5%. On to `CC(C)Cc1noc(CN2CCN(S(C)(=O)=O)CC2)n1`, for which the INHIBITION was 32.78%.

With `CC(C(=O)NCc1ccc(N2CCNC(=O)C2)cc1)n1cncn1` (centres undefined), the INHIBITION is reported as 27.1%.
